Screening data deposited in PubChem BioAssay by Buhrlage Lab, Dana-Farber Cancer Institute and Novartis Institutes for BioMedical Research (Cambridge, Mass).
The list is not random: actives were taken first. Their share in the collection is about 7%.
USP30 inh: inhibitors of human USP30 deubiquitinase; Ubiquitin carboxyl-terminal hydrolase 30 (Homo sapiens), Q70CQ3; AID 1645860, 2021; hit rate 5.3% among 47,000; purified USP30, Ub-rhodamine cleavage fluorescence; inhibition, % at 25 µM
USP28 block: inhibitors of human USP28 deubiquitinase; Ubiquitin carboxyl-terminal hydrolase 28 (Homo sapiens), Q96RU2; AID 1645857, 2021; purified USP28, Ub-rhodamine cleavage fluorescence, 30 min; hit rate 3% among 47,000; inhibition, % at 25 µM
* marks the source's active call; other numbers are inactive results. No stated cut-off is given here; in the data, active means inhibition above about 30%; inactive means the rest.

SMILES	USP30 inh	USP28 block
CCN(CC)CCN1C(=O)C(O)=C(C(=O)c2cc3ccccc3o2)C1c1cccs1 (stereo not given)	-21.4	-13.7
Cc1ccc(NC(=O)C2C3C=CC4(O3)C2C(=O)N(C2CC2)C4C(=O)NC2CCCCC2)cc1 (stereo not given)	17.1	8.3
O=C(C1CCCN(S(=O)(=O)N2CCCCCC2)C1)N1CCN(c2ccccc2)CC1 (stereo not given)	6.5	54.0*
COc1ccc(COc2ccc(-n3cnnn3)cc2)cc1F	-28.6	-8.5
O=C(NC1=CC(=O)[C@]2(CO)O[C@@H]2[C@H]1O)c1cccc(Cl)c1O	-8.7	-4.3
COc1cccc(NS(=O)(=O)c2ccc(Oc3ccccc3OC)cc2)c1	36.8*	33.6*
CC(C)=CCC[C@@](C)(O)[C@@H]1CC[C@@](C)(O)[C@H]1C	32.8*	3.4
O=C(OCc1cccc(Cl)c1)c1ccc2ccccc2n1	21.5	90.9*
CCCCNc1ncnc2c1oc1nc3c(cc12)COC(C)(C)C3	0.7	1.0
CCOc1cc2[nH]c(=O)n(CC3CCC(C(=O)N4CCN(c5ccccn5)CC4)CC3)c(=O)c2cc1OCC (stereo not given)	6.1	-1.9
O=C(NCc1ccc(-c2nc3cnccc3o2)cc1)c1ccccc1Br	24.7	13.7
CCc1ccc(NC(=O)N2CCC(c3nc4cccnc4n3C)C2)cc1 (stereo not given)	1.3	8.0
Cc1nn(-c2ccc([N+](=O)[O-])cc2)c(C)c1-c1nc2ccccc2[nH]1	63.4*	36.7*
C[C@@H]1CCC2(C)CC[C@]3(C)C(=CCC4[C@@]5(C)CCC(O)C(C)(C)C5CC[C@]43C)C2[C@H]1C (stereo not given in full)	21.4	9.9
Cc1nc(-c2cccc(NC(=O)C3CC(=O)N(c4cccc(Cl)c4)C3)c2)no1 (stereo not given)	23.8	6.1
O=C(CSc1n[nH]c2nc3ccccc3n12)Nc1ccc2c(c1)OCO2	0.9	37.3*
O=C(Cn1cc(C(=O)C(F)(F)F)c2ccccc21)N1CCc2ccccc21	36.8*	27.8
O=C(CSc1nc2ccccc2n1S(=O)(=O)c1ccc(Br)cc1)Nc1ccc([N+](=O)[O-])cc1Cl	-48.0	54.4*
Cc1cccc(NC(=O)CSc2nnc(-c3n[nH]c4c3CCC4)n2N)c1	28.4	14.2
CCOC(=O)c1cc(C(C)=O)on1	-84.0	-3.8
CCOC(=O)c1ccc(-n2cc(C(=O)c3cccs3)nn2)cc1	5.6	4.5
Cc1ccc(-n2cc(C(=O)N3CCN(c4ccccc4)CC3)nn2)cc1	43.7*	10.1
O=S(=O)(C1CC1)N1CCOC2(CCCN(c3ncc(F)cn3)C2)C1 (stereo not given)	35.3*	14.6
O=C(OCc1ccc(F)cc1)c1cc(-c2cccnc2)nc2ccccc12	-24.4	4.0
Cc1nn(C)c(C)c1C(=O)C(=O)NC1(c2nccs2)CCCC1	8.2	-1.5
SMILES	USP30 inh	USP28 block
Cc1ccc2[nH]c3c(=O)n(CCN4CCCC4)cnc3c2c1	5.5	12.8
O=S(Cc1cc(Sc2ccccc2)nc(-c2ccccc2)n1)c1ccccc1 (stereo not given)	34.3*	12.6
Cc1nc(-c2ccc(NC(=O)N3CCCc4ccccc43)cc2)no1	-32.0	3.3
COC(=O)c1ccccc1NC(=O)C1CCCN(c2nnc(-n3cccc3)s2)C1 (stereo not given)	36.4*	17.6
O=C(Nc1ccc(Cl)cc1)C1CCN(c2nc3nc[nH]c(=O)c3s2)CC1	-5.2	-6.6
c1ccc(-c2nnc(C3(c4ccc5c(c4)OCO5)CCOCC3)o2)cc1	-5.2	-5.7
O=C(NCc1ccc2c(c1)OCO2)c1nc(-c2ccccc2)n(-c2ccccc2)n1	55.0*	6.3
Cc1ccccc1CNC(=O)c1ccc(-c2ccc(N3CCCC3)nn2)cc1	-3.3	4.2
O=C(Nc1ccc2c(c1)OCCO2)NC1CCCCC1	-0.2	31.0*
O=C(NCCN1CCCC1)C1CCN(c2cnc(N3CCCCC3)nc2)CC1	-43.5	77.7*
CCc1ccc(N2CCCn3c2nc2c3c(=O)n(Cc3ccccc3Cl)c(=O)n2C)cc1	-6.0	-24.1
Cc1noc(C)c1S(=O)(=O)Nc1ccc(C(=O)Nc2ccc3c(c2)OCCO3)cc1	-0.5	84.5*
COCCNC1=NCCNC12CCN(S(=O)(=O)c1ccccc1)CC2	-2.3	-13.5
CCN1C(=O)COc2ccc(NC(=O)c3ccc(OCc4nonc4C)cc3)cc21	19.4	70.4*
Cc1ccc(-c2cn(CC(=O)NCc3ccc(F)cc3)c(=O)o2)cc1	-5.7	-5.7
Cc1ccc(NC(=O)c2cc(CN3CCOCC3)on2)cc1C	-2.3	11.3
Cc1ccc(-c2nc(-c3ccc(=O)[nH]c3)no2)cc1F	-54.0	-30.4
Cc1cc(C)nc(NC(=O)c2ccn(COc3ccc(F)cc3)n2)c1	32.4*	4.5
O=S(=O)(NCCc1nc(-c2ccc(Cl)cc2)no1)c1ccc(F)cc1	39.0*	17.7
CCCc1noc(-c2ccnc(-n3ncc(C(=O)N4CCCCC4)c3C)c2)n1	15.8	12.4
COc1ccc(N2CCN(CC(O)COCc3ccc(Cl)cc3)CC2)cc1 (stereo not given)	-52.2	-14.2
CC1CCCCC1NCC(=O)NC(c1ccccc1)c1ccccc1 (stereo not given)	32.1*	13.6
CC1(C)Cc2ccc3c(c2O1)C(=O)N(C(C)(C)C)C3O (stereo not given)	9.6	3.9
COc1cccc(C(=O)N2CCN(CC3CC4C=CC3C4)CC2)c1OC (stereo not given)	9.9	-3.4
COc1ccc(C2CCCCCN2C(=O)Cn2ccccc2=O)cc1 (stereo not given)	-8.1	5.1
SMILES	USP30 inh	USP28 block
O=C(C[n+]1cc(-c2ccccc2)n2c1CCC2)c1cccc([N+](=O)[O-])c1	30.6*	15.0
Cc1ccc(OCC(=O)Nc2cc(NC(=O)c3ccco3)ccc2C)cc1C	66.1*	45.2*
COc1ccc(C(C)(C)C)cc1NC(=O)CCc1c[nH]c2ccccc12	-186.9	8.4
Cc1ccc(OCC(=O)Nc2ccc(NC(=O)c3cccc(Cl)c3)cc2)cc1C	6.5	14.0
CNC(=O)c1nc2c(s1)CCN(C(=O)Nc1cccc(OC)c1)CC2	0.1	-2.1
CCCNc1cc(N2CCCC(CCC(=O)N3CCN(CC)CC3)C2)ncn1 (stereo not given)	-1.7	5.0
O=C1CCSc2ccccc2N1Cc1ccccc1F	13.6	25.5
O=C(Nc1ccccc1F)C1CN(C(=O)c2ccc3c(c2)OCO3)C1	-15.5	0.1
COc1ccc(CCNC(=O)Cn2c(=O)c3sccc3n(Cc3ccccc3F)c2=O)cc1OC	51.9*	-6.0
CNc1nc2c(c(=O)n1C)CCN(C(=O)Nc1ccc(C(F)(F)F)cc1)C2	9.4	3.4
CC(=O)N1CCN(C(=O)Nc2ccccc2)CC2(CNC(=O)C2)C1 (stereo not given)	-0.6	-5.8
CC(=O)c1cccc(NC(=O)Cn2cc(-c3ccccc3)c3ncn(C4CC4)c(=O)c32)c1	-131.1	-54.2
CCc1cnc(N2CCC3(CC2)CNS(=O)(=O)c2ccccc2OC3)nc1	11.4	3.3
